This is part of a sample that, as a whole, favours compounds with a hit. Of some 83,000 tested, about 20% had one in any assay.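 Method: cells in 96-well plates; compound added at one concentration; 48 h incubation; percent growth measured; values under 10 scored active.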 Activity calls are given as the source filed them.
Experiments:
Test in all cases: NCI-60 one-dose screen, 48 h (100 = growth as untreated, 0 = no growth, -100 = all killed)
Details in all cases: 10 µM unless noted
HCT-15 colon = tested on: HCT-15 colon
HT29 colon = tested on: HT29 colon
SNB-75 CNS = tested on: SNB-75 CNS
SNB-19 CNS = tested on: SNB-19 CNS
U251 CNS = tested on: U251 CNS
PC-3 prostate = tested on: PC-3 prostate
SK-MEL-5 melanoma = tested on: SK-MEL-5 melanoma
UACC-62 melanoma = tested on: UACC-62 melanoma
LOX IMVI melanoma = tested on: LOX IMVI melanoma
SK-MEL-28 melanoma = tested on: SK-MEL-28 melanoma
SK-MEL-2 melanoma = tested on: SK-MEL-2 melanoma
EKVX NSCLC = tested on: EKVX NSCLC
SN12C renal = tested on: SN12C renal
UO-31 renal = tested on: UO-31 renal
TK-10 renal = tested on: TK-10 renal
ACHN renal = tested on: ACHN renal
CAKI-1 renal = tested on: CAKI-1 renal
A498 renal = tested on: A498 renal
CCRF-CEM leukemia = tested on: CCRF-CEM leukemia
MOLT-4 leukemia = tested on: MOLT-4 leukemia

Measured: growth

O=C(O)c1ccc(-n2cc(CNc3cccc(Cl)c3)c(-c3ccc(F)cc3)n2)cc1
inactive: HCT-15 colon 80.7% | HT29 colon 111% | SNB-75 CNS 120% | SNB-19 CNS 99.3% | U251 CNS 101% | PC-3 prostate 94% | SK-MEL-5 melanoma 91.7% | UACC-62 melanoma 74.3% | LOX IMVI melanoma 74.2% | SK-MEL-28 melanoma 101% | SK-MEL-2 melanoma 96.1% | EKVX NSCLC 90.5% | SN12C renal 98.5% | UO-31 renal 94.4% | TK-10 renal 127% | ACHN renal 89.6% | CAKI-1 renal 89.9% | A498 renal 72.5% | CCRF-CEM leukemia 94% | MOLT-4 leukemia 80%

O=C(CCC(=O)N1CCOCC1)OCCCCCCSc1ccc([N+](=O)[O-])c2nonc12
inactive: SNB-75 CNS 36.4% | SNB-19 CNS 25.1% | SK-MEL-5 melanoma 27.9% | TK-10 renal 13.4% | A498 renal 12.8%
active: HCT-15 colon -67.4% | HT29 colon -34.2% | U251 CNS -29.8% | PC-3 prostate 2.96% | UACC-62 melanoma -64.6% | LOX IMVI melanoma -82.2% | SK-MEL-28 melanoma -36.9% | SK-MEL-2 melanoma -40.6% | EKVX NSCLC 1.52% | SN12C renal -74.7% | UO-31 renal -84.2% | ACHN renal -97.7% | CAKI-1 renal -31.2% | CCRF-CEM leukemia -5.49% | MOLT-4 leukemia -2.71%

COC(=O)/C=C/c1c(C2(C)NC(=O)c3ccccc3N2)c(=O)oc2ccc(Cl)cc12 (stereo not given)
inactive: HCT-15 colon 91.4% | HT29 colon 96% | SNB-75 CNS 74% | SNB-19 CNS 90.7% | U251 CNS 88% | PC-3 prostate 89.2% | SK-MEL-5 melanoma 91.4% | UACC-62 melanoma 75.4% | LOX IMVI melanoma 97% | SK-MEL-28 melanoma 97.6% | SK-MEL-2 melanoma 93.7% | EKVX NSCLC 88.3% | SN12C renal 87.9% | UO-31 renal 67.8% | TK-10 renal 108% | ACHN renal 87.4% | CAKI-1 renal 78.2% | A498 renal 59.3% | CCRF-CEM leukemia 101% | MOLT-4 leukemia 101%

CC1(C)NCCC[C@]2(C)[C@H]3C/C(=N\O)C4[C@@H]5C[C@@](C)(CO)CC[C@]5(C)CC[C@@]4(C)[C@]3(C)CC[C@@H]12 (stereo not given in full)
inactive: HCT-15 colon 93.1% | HT29 colon 88.9% | SNB-75 CNS 75.1% | SNB-19 CNS 96.6% | U251 CNS 87.3% | PC-3 prostate 88.9% | SK-MEL-5 melanoma 98.7% | UACC-62 melanoma 95.2% | LOX IMVI melanoma 101% | SK-MEL-28 melanoma 103% | SK-MEL-2 melanoma 101% | EKVX NSCLC 108% | SN12C renal 94.1% | UO-31 renal 90.2% | TK-10 renal 107% | ACHN renal 101% | CAKI-1 renal 85.8% | A498 renal 96.1% | CCRF-CEM leukemia 91.9% | MOLT-4 leukemia 80.5%

O=C1[C@H]2Cc3c([nH]c4ccccc34)[C@@H](c3ccc(Cl)cc3)N2C(=O)CN1C1CCN(Cc2ccccc2)CC1
inactive: HCT-15 colon 23.7% | HT29 colon 27.1% | SNB-75 CNS 79.8% | SNB-19 CNS 66.5% | U251 CNS 63.7% | PC-3 prostate 30.4% | SK-MEL-5 melanoma 56.1% | UACC-62 melanoma 75.4% | LOX IMVI melanoma 17.4% | SK-MEL-28 melanoma 67.8% | SK-MEL-2 melanoma 84.7% | EKVX NSCLC 41.3% | SN12C renal 45.9% | UO-31 renal 26.4% | TK-10 renal 82.3% | ACHN renal 40.6% | CAKI-1 renal 38% | A498 renal 74.8% | CCRF-CEM leukemia 43.3% | MOLT-4 leukemia 27.1%

CCN1CCN(Cc2cn(-c3ccc(S(N)(=O)=O)cc3)nn2)CC1
inactive: HCT-15 colon 104% | HT29 colon 102% | SNB-75 CNS 95.6% | SNB-19 CNS 105% | U251 CNS 109% | PC-3 prostate 97.8% | SK-MEL-5 melanoma 103% | UACC-62 melanoma 98.1% | LOX IMVI melanoma 102% | SK-MEL-28 melanoma 116% | SK-MEL-2 melanoma 115% | EKVX NSCLC 103% | SN12C renal 104% | UO-31 renal 94% | TK-10 renal 108% | ACHN renal 108% | CAKI-1 renal 96.5% | A498 renal 103% | CCRF-CEM leukemia 104% | MOLT-4 leukemia 104%

Clc1cccc(/C=N/Nc2nc(N/N=C/c3cccc(Cl)c3Cl)nc(N3CCCCC3)n2)c1Cl
inactive: HCT-15 colon 65.5% | HT29 colon 84.3% | SNB-75 CNS 104% | SNB-19 CNS 95.4% | U251 CNS 52.9% | PC-3 prostate 70.1% | SK-MEL-5 melanoma 94.2% | UACC-62 melanoma 89.8% | LOX IMVI melanoma 68.3% | SK-MEL-28 melanoma 97.7% | SK-MEL-2 melanoma 114% | EKVX NSCLC 89% | SN12C renal 80.7% | UO-31 renal 93.2% | TK-10 renal 91.2% | ACHN renal 83.7% | CAKI-1 renal 84.1% | A498 renal 92.5% | CCRF-CEM leukemia 71.3% | MOLT-4 leukemia 84.3%

Cn1ccnc1C(=O)/C=C/c1ccc(NC(=O)c2ccc(F)cc2)cc1
inactive: HCT-15 colon 16.9% | SNB-75 CNS 46.9% | SNB-19 CNS 28.1% | U251 CNS 23.3% | PC-3 prostate 27.6% | SK-MEL-5 melanoma 68.2% | UACC-62 melanoma 49.9% | SK-MEL-28 melanoma 90.9% | SK-MEL-2 melanoma 106% | EKVX NSCLC 42.1% | SN12C renal 25% | UO-31 renal 42.3% | TK-10 renal 89.5% | ACHN renal 37.6% | CAKI-1 renal 41.4% | A498 renal 78.1% | MOLT-4 leukemia 16.6%
active: HT29 colon 7.13% | LOX IMVI melanoma 6.38% | CCRF-CEM leukemia 7.06%

c1n[nH]cc1-c1nc2ccc3[nH]ncc3c2c2c1CCCC2
active: SNB-75 CNS 7.62% | UACC-62 melanoma -0.281% | SK-MEL-2 melanoma -20.7% | CAKI-1 renal 0.509% | A498 renal -14.2%
inactive: HCT-15 colon 12.7% | HT29 colon 24% | SNB-19 CNS 23.1% | U251 CNS 30.1% | PC-3 prostate 23.1% | SK-MEL-5 melanoma 16.1% | LOX IMVI melanoma 18.8% | SK-MEL-28 melanoma 18.3% | EKVX NSCLC 42.1% | SN12C renal 15.1% | UO-31 renal 11.9% | TK-10 renal 15.1% | ACHN renal 10.8% | CCRF-CEM leukemia 28.1% | MOLT-4 leukemia 24.6%

COc1ccc(NCc2cn(-c3ccc(C(=O)O)cc3)nc2-c2cc(C(F)(F)F)cc(C(F)(F)F)c2)cc1
inactive: HCT-15 colon 88.8% | HT29 colon 99.1% | SNB-75 CNS 91.9% | SNB-19 CNS 94.9% | U251 CNS 102% | PC-3 prostate 93% | SK-MEL-5 melanoma 98.8% | UACC-62 melanoma 97.3% | LOX IMVI melanoma 99.5% | SK-MEL-28 melanoma 107% | SK-MEL-2 melanoma 101% | EKVX NSCLC 90.3% | SN12C renal 95.4% | UO-31 renal 93.1% | TK-10 renal 110% | ACHN renal 102% | CAKI-1 renal 81.5% | A498 renal 72.1% | CCRF-CEM leukemia 95.9% | MOLT-4 leukemia 86.4%

COc1ccc(-c2nc(C(Cl)Cl)nc3cc(-c4ccccc4)nn23)cc1
inactive: PC-3 prostate 35.5% | SK-MEL-5 melanoma 34.1% | UACC-62 melanoma 37.9% | LOX IMVI melanoma 23.7% | SK-MEL-2 melanoma 77.4% | SN12C renal 29.1% | UO-31 renal 25.7% | TK-10 renal 33.1% | CCRF-CEM leukemia 18.2%
active: HCT-15 colon 4.52% | HT29 colon -20.2% | SNB-75 CNS -9.44% | SNB-19 CNS 5.79% | U251 CNS -51.7% | SK-MEL-28 melanoma -46.4% | EKVX NSCLC -3.98% | ACHN renal -55.3% | CAKI-1 renal -14.5% | A498 renal -33.4% | MOLT-4 leukemia 4.01%

CC(=O)O[C@@H]1C(=O)N(c2cnccn2)[C@H]1c1ccccc1[N+](=O)[O-]
active: HT29 colon 2.42% | U251 CNS -3.35% | SK-MEL-5 melanoma -57.2% | LOX IMVI melanoma 6.26% | A498 renal -20.2%
inactive: HCT-15 colon 15.9% | SNB-75 CNS 21.5% | SNB-19 CNS 41.8% | PC-3 prostate 24.6% | UACC-62 melanoma 30% | SK-MEL-28 melanoma 57.1% | SK-MEL-2 melanoma 10.6% | EKVX NSCLC 58.7% | SN12C renal 16.5% | UO-31 renal 27.7% | TK-10 renal 79.3% | ACHN renal 21.1% | CAKI-1 renal 24.6% | CCRF-CEM leukemia 12.3% | MOLT-4 leukemia 16.4%

O=C(c1ccc(Cl)cc1)C1[C@H](c2ccc(Cl)cc2)[C@@H](c2ccccc2)NC12C(=O)Nc1ccccc12 (stereo not given in full)
inactive: HCT-15 colon 35.1% | HT29 colon 15.4% | SNB-75 CNS 51.1% | SNB-19 CNS 70.3% | U251 CNS 45.8% | PC-3 prostate 29.1% | SK-MEL-5 melanoma 75.1% | UACC-62 melanoma 52.8% | LOX IMVI melanoma 42.4% | SK-MEL-28 melanoma 81.2% | SK-MEL-2 melanoma 72.5% | EKVX NSCLC 58.6% | SN12C renal 16.6% | UO-31 renal 43.8% | TK-10 renal 78.8% | ACHN renal 34.5% | CAKI-1 renal 37% | A498 renal 74.3% | CCRF-CEM leukemia 53.9% | MOLT-4 leukemia 21.1%

COc1ccc(NC(=O)CSc2nnc(-c3ccc4nc(-c5ccc(OC)c(OC)c5)[nH]c4c3)o2)cc1OC
inactive: HCT-15 colon 108% | HT29 colon 105% | SNB-75 CNS 100% | SNB-19 CNS 113% | U251 CNS 112% | PC-3 prostate 102% | SK-MEL-5 melanoma 88.3% | UACC-62 melanoma 92% | LOX IMVI melanoma 98% | SK-MEL-28 melanoma 97% | SK-MEL-2 melanoma 103% | EKVX NSCLC 107% | SN12C renal 100% | UO-31 renal 73.5% | TK-10 renal 117% | ACHN renal 94.2% | CAKI-1 renal 94.7% | A498 renal 93.3% | CCRF-CEM leukemia 86% | MOLT-4 leukemia 86.6%

CC(=O)C1=C(C)NC(NN)=NC1c1cccc(Cl)c1 (stereo not given)
inactive: HCT-15 colon 102% | HT29 colon 111% | SNB-75 CNS 95.9% | SNB-19 CNS 103% | U251 CNS 95% | PC-3 prostate 96.9% | SK-MEL-5 melanoma 106% | UACC-62 melanoma 93.9% | LOX IMVI melanoma 111% | SK-MEL-28 melanoma 106% | SK-MEL-2 melanoma 112% | EKVX NSCLC 96.4% | SN12C renal 98.2% | UO-31 renal 85.9% | TK-10 renal 152% | ACHN renal 99.4% | CAKI-1 renal 91% | A498 renal 93.2% | CCRF-CEM leukemia 97% | MOLT-4 leukemia 96.8%
